{"source": "paper PMC7819943", "about": "“Rice protein-binding microarrays: a tool to detect cis-acting elements near promoter regions in rice”", "note": "Whole data set: some 39,000 sequences, median “fluorescence intensity (a.u.)” near 4,300, cut for the highest 2% near 39,000. This is one part of a sample in which the highest values are shown more often than they occur.", "data": [{"biological_target": "T1, OsSMF1 (Oryza sativa, UniProt Q6ZLB0 1-436)", "T1 sequence": "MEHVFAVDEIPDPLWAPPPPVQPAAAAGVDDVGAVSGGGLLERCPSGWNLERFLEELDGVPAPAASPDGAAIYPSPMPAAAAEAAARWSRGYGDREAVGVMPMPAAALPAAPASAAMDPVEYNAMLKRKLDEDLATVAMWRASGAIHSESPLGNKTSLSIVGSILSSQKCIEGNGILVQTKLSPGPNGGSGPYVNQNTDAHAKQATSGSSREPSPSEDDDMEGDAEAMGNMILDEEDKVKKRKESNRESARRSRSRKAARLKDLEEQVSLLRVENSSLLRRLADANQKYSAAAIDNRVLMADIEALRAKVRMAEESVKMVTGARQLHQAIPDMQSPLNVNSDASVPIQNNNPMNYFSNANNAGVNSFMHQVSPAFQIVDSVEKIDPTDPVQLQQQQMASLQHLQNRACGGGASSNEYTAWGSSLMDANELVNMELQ", "assay": "protein-binding microarray (RPBM); PBS, 2% BSA, 51.3 ng/ul salmon testes DNA, 50 uM zinc acetate, 200 nM TF, 25 C, 1 h; high values mean tight binding", "conditions": "protein: recombinant; tags: N-terminal polyhistidine and DsRed monomer fusion (pET32a); chain copies: 2; label: CyDye5-dUTP incorporated in the synthesized complementary strand; 3' TTTTT single-stranded linker to array surface; dsDNA, one strand shown", "in_short": "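Polyhistidine-tagged DsRed fusions of transcription factors, joined at the N-terminus, were expressed in E. coli BL21-CodonPlus and isolated on Ni–NTA. They were incubated at 200 nM for 1 h at 25 °C on a custom Agilent array, double-stranded and BSA-blocked, in PBS with 2% BSA, salmon testes DNA and 50 µM zinc acetate. The binding signal is per-feature fluorescence intensity (arbitrary units) read on an Axon 4000B scanner after washing.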", "values": [{"sequence": "TTGCAGTGCCACCTCACCGCCACGTAGGATGATGACTAAGCGGAGTCACCTAGTGCAG", "binding signal": "25800 fluorescence intensity (a.u.)"}, {"sequence": "CTCCTCTCCGATGAAGACCTGCCACCGGTCTGAACCATCTCGGAGTCACCTAGTGCAG", "binding signal": "64300 fluorescence intensity (a.u.)"}, {"sequence": "TGTGGAGTCCACGTGGGACTTAGCCGCCACATCAATAAAACGGAGTCACCTAGTGCAG", "binding signal": "9160 fluorescence intensity (a.u.)"}, {"sequence": "GCGTGCCGAAGGTGTGTCCCCTGCACCGGCTCCGGCAGGTCGGAGTCACCTAGTGCAG", "binding signal": "9960 fluorescence intensity (a.u.)"}, {"sequence": "ACCTTCAAATGCAATTTTACAATGGATTTACCTCAAGCTACGGAGTCACCTAGTGCAG", "binding signal": "19200 fluorescence intensity (a.u.)"}, {"sequence": "TTAGCAACCTATCGTCATAGAGAGACCCAATGAACCCTTGCGGAGTCACCTAGTGCAG", "binding signal": "3860 fluorescence intensity (a.u.)"}, {"sequence": "CCTGCAGCCAGGTCCTCGTATCATAGATGACGACGACTTCCGGAGTCACCTAGTGCAG", "binding signal": "4660 fluorescence intensity (a.u.)"}, {"sequence": "ACCAAAATTCTCATATCTCTCAACTAAACAAAACTCTTAACGGAGTCACCTAGTGCAG", "binding signal": "3300 fluorescence intensity (a.u.)"}, {"sequence": "ATGTCAAGACAACAACAGTTGTAAATGTGATCTGGACATACGGAGTCACCTAGTGCAG", "binding signal": "3540 fluorescence intensity (a.u.)"}, {"sequence": "ACGTGCTCAGTCATCATCCTCATGGCCGTTCCTTGCCGAACGGAGTCACCTAGTGCAG", "binding signal": "6930 fluorescence intensity (a.u.)"}, {"sequence": "CTGTATTCATTAGGGTGGGACTGTATACTATAGTTATTATCGGAGTCACCTAGTGCAG", "binding signal": "3190 fluorescence intensity (a.u.)"}, {"sequence": "GGGGTTAGTCGCCGGAGGTGTGGCGTGTCGACACGTACGCCGGAGTCACCTAGTGCAG", "binding signal": "8720 fluorescence intensity (a.u.)"}, {"sequence": "TTTGACTCCGATTTTATCCGACGTGGCAGCTGACTCAGCGCGGAGTCACCTAGTGCAG", "binding signal": "25300 fluorescence intensity (a.u.)"}, {"sequence": "TTTCACGAAACCCAGTGATCCTGTCAGGTATCCTATGTACCGGAGTCACCTAGTGCAG", "binding signal": "3760 fluorescence intensity (a.u.)"}, {"sequence": "AAATTGAGTTGAAAATTTTCAAATCTCGACTTGAAAGTTTCGGAGTCACCTAGTGCAG", "binding signal": "21800 fluorescence intensity (a.u.)"}, {"sequence": "CTCGCTCGCCTGCCTCCCCACCTCACCAGCTCACCCCACGCGGAGTCACCTAGTGCAG", "binding signal": "4810 fluorescence intensity (a.u.)"}, {"sequence": "CTAATTGAAATCACAAATGCTGAGTTGCTGACATGCACCACGGAGTCACCTAGTGCAG", "binding signal": "4570 fluorescence intensity (a.u.)"}, {"sequence": "GCTACACTTAACGCTGTCCACAACTCCACATACGCGTTACCGGAGTCACCTAGTGCAG", "binding signal": "3330 fluorescence intensity (a.u.)"}, {"sequence": "TAGGTCTTCGTCCCACGTGGCATTGACGTGGCGCTTACGCCGGAGTCACCTAGTGCAG", "binding signal": "30000 fluorescence intensity (a.u.)"}, {"sequence": "TTGTATTTTGGAAATATGACGCATTAGATGTTTTATATATCGGAGTCACCTAGTGCAG", "binding signal": "3570 fluorescence intensity (a.u.)"}, {"sequence": "TTCATGCGCCCACATGACGTAGTGAATTAGTGGACTATGTCGGAGTCACCTAGTGCAG", "binding signal": "4570 fluorescence intensity (a.u.)"}, {"sequence": "GCAGCGCCATGAAAGCGCATGGCATGCATGCACTGCACTGCGGAGTCACCTAGTGCAG", "binding signal": "3520 fluorescence intensity (a.u.)"}, {"sequence": "TCCCCTTCACCGCAACTTCGGCGAAGTCAAGAAGGAGTAGCGGAGTCACCTAGTGCAG", "binding signal": "43800 fluorescence intensity (a.u.)"}, {"sequence": "CCATCTCGGCCCATGAGGATGCTGACGTCACCGCGTCGTCCGGAGTCACCTAGTGCAG", "binding signal": "42700 fluorescence intensity (a.u.)"}, {"sequence": "TCGCCGCCGCGGCCGCCTCCACCTCATCATCTCCCACCTCCGGAGTCACCTAGTGCAG", "binding signal": "7900 fluorescence intensity (a.u.)"}, {"sequence": "GCTCGCCGGCCTCACCCTCAATACATGGTGATTCATCCGGCGGAGTCACCTAGTGCAG", "binding signal": "3660 fluorescence intensity (a.u.)"}, {"sequence": "GAAGGCGGCGCGGAAGTCGGCGCCGGCGACCGGCGGCGTGCGGAGTCACCTAGTGCAG", "binding signal": "9120 fluorescence intensity (a.u.)"}, {"sequence": "ACCCACACCTCGTCCCCGTCACCTCCTATATCATCGTCATCGGAGTCACCTAGTGCAG", "binding signal": "6470 fluorescence intensity (a.u.)"}, {"sequence": "CAAACCCTAGCTCATATGGTTGTAGTCTTAGCTACTATCACGGAGTCACCTAGTGCAG", "binding signal": "50500 fluorescence intensity (a.u.)"}, {"sequence": "CACTCTTTATTTTATTATGACTTGATTCGTCATCAAATGTCGGAGTCACCTAGTGCAG", "binding signal": "3870 fluorescence intensity (a.u.)"}, {"sequence": "TGTGAATTGCATCAACCGAAAAGTAGATATTGGAGTATTTCGGAGTCACCTAGTGCAG", "binding signal": "65500 fluorescence intensity (a.u.)"}, {"sequence": "CAAACGGGACGAATTCCTAACCCTCGTCATCCGTCCCTTCCGGAGTCACCTAGTGCAG", "binding signal": "4710 fluorescence intensity (a.u.)"}, {"sequence": "AGGAGGTAGGATAGTTCCCTCCGTAATGGATCGAGGATGTCGGAGTCACCTAGTGCAG", "binding signal": "42000 fluorescence intensity (a.u.)"}, {"sequence": "GGGCGTTGCGGCCGTCACACGTGGTATGGGAGGGCGCCGCCGGAGTCACCTAGTGCAG", "binding signal": "5820 fluorescence intensity (a.u.)"}, {"sequence": "TCGCTGATGAAAATGATGAGCATGGTGAGGGGAAGAAGGGCGGAGTCACCTAGTGCAG", "binding signal": "22400 fluorescence intensity (a.u.)"}, {"sequence": "AACCAGCCACGTAGGCGCCACGTCAGCCAAAACTGCTATCCGGAGTCACCTAGTGCAG", "binding signal": "35900 fluorescence intensity (a.u.)"}, {"sequence": "TTCTCTACCAGCGGCAGCGGCGGCTGGTAGGGAGGAGGAGCGGAGTCACCTAGTGCAG", "binding signal": "4860 fluorescence intensity (a.u.)"}, {"sequence": "CATCCCCAAACTCCGCCGCCGCCGCCGTCACCGCCGCTCGCGGAGTCACCTAGTGCAG", "binding signal": "3700 fluorescence intensity (a.u.)"}, {"sequence": "GTGTGGTTTTGCTGATGTGGCGCTGACGTGGCGATATTGACGGAGTCACCTAGTGCAG", "binding signal": "48500 fluorescence intensity (a.u.)"}, {"sequence": "GTTGGAACAATTAATGTGCTGCAGGCAATAACAATCCAGTCGGAGTCACCTAGTGCAG", "binding signal": "48700 fluorescence intensity (a.u.)"}, {"sequence": "AGCCCGGCCCACCACGGGGTTTCCCTCTTCTCTAGGCCCGCGGAGTCACCTAGTGCAG", "binding signal": "50600 fluorescence intensity (a.u.)"}, {"sequence": "TCATTAACATCAATATGAATGTGAGAAATGCTAGAATGACCGGAGTCACCTAGTGCAG", "binding signal": "3240 fluorescence intensity (a.u.)"}, {"sequence": "ACACCCGTCCGTCCCGTCTCGTTCTGCGCCGTCTCGCCGGCGGAGTCACCTAGTGCAG", "binding signal": "18700 fluorescence intensity (a.u.)"}, {"sequence": "AACACCAATCACCACGTACGCCGACCAACCCCATCCACCCCGGAGTCACCTAGTGCAG", "binding signal": "6870 fluorescence intensity (a.u.)"}]}]}
